SARS PLpro yeast: inhibitors of SARS-CoV papain-like protease in yeast. AID 485353. S. cerevisiae expressing SARS-CoV PLpro, growth rescue. Potency, µM (doses to about 32.9 µM), without a hit: at the highest dose activity, positive = growth rescue, most hits filed as activators. actives 0.19% (n = 330,000); calls by dose curve; note: potency is the fitted concentration of half-maximal effect; 0% is about no effect; nearly all actives have a fitted effect of over 55% in size
LmPK inh: LmPK (Leishmania mexicana) enzyme inhibition; Q27686; purified LmPK, Kinase-Glo ATP luminescence, 1 h; Potency, µM (highest dose often 57.5 µM), for the others: at the highest dose activity change, negative = inhibition, most hits filed as inhibitors; actives 0.37% (n = 290,000); note: potency is the fitted concentration of half-maximal effect; % is set by controls: 0 for no effect and ±100 for the full control effect
Target sequence (Q27686 whole entry, looked up): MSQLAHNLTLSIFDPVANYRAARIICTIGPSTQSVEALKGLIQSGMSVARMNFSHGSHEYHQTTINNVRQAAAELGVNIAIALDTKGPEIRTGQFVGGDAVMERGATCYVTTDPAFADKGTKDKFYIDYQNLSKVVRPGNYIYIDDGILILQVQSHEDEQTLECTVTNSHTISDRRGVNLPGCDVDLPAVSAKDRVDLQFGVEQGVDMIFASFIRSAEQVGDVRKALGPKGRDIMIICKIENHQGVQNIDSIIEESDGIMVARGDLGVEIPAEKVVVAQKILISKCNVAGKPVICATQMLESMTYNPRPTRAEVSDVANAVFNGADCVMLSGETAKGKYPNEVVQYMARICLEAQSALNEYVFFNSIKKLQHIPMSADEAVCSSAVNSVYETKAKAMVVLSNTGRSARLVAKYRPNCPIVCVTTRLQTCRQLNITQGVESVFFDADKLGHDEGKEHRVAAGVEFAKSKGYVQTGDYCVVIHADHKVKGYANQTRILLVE
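Kinase-Glo luminescence read after 1 h RT reaction of 0.1 nM LmPK with 0.5 mM PEP and 0.1 mM ADP. Activity scaled between uninhibited and enzyme-free controls.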
TbPYK inhibitor: blocks Trypanosoma brucei pyruvate kinase. Q57TT1. TbPYK enzyme, Kinase-Glo Plus ATP luminescence, 45 min. Potency, µM (highest dose often 76.8 µM), for inactives: top-dose activity, negative = inhibition, actives largely listed as inhibitors. actives 0.12% (n = 410,000). AID 624173; note: potency is the fitted concentration of half-maximal effect; % is set by controls: 0 for no effect and ±100 for the full control effect; nearly all actives have a fitted effect of over 50% in size
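Glycolytic pyruvate kinase of T. brucei was incubated with substrate, test compound and 130 uM ADP for 45 minutes at room temperature. Luminescent Kinase-Glo Plus signal was measured after 10 minutes.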
Cycloheximide cs: affects cycloheximide protein synthesis inhibition readout, counter-screen; cell reporter, cycloheximide protein synthesis inhibition counterscreen; max response, %; actives 12% (n = 300,000); AID 2314; in the data active = max response mostly above about 13%, no sharp cut-off; inactive = mostly below about 14%; note: read at 38.3 µM for the half of the compounds with a filed dose; 0% is about no effect
Shiga toxin inh: Shiga toxin inhibition. actives 9.2% (n = 290,000). Vero cells, Shiga toxin protein synthesis inhibition reporter. inhibition, % at 38.7 µM; in the data active = inhibition mostly above about 28%, no sharp cut-off; inactive = mostly below about 43%; note: 0% is about no effect
NS1 function inh: inhibitors of influenza NS1 protein function | Potency, µM (top dose mostly 46.1 µM), inactives show at the top dose activity, positive = more growth | actives 0.4% (n = 270,000); calls by dose curve; note: potency is the fitted concentration of half-maximal effect; actives are rising curves; nearly all actives have a fitted effect of over 50% in size
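Compounds were scored for reversing the slow growth caused by influenza A NS1 in S. cerevisiae, measured by optical density at 600 nm. Assay medium contained 2% galactose at pH 6.0; NS1-free yeast of the same strain were the positive control.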
* hit, by the source's call; i = inactive; ? = inconclusive; nt = not tested or not shown; [ ] = another dose, or the depositor's remark. The full list was thinned out, with hits kept by preference. Unless noted, calls come from the whole dose curve; as a rule, active = well fitted curve in the direction sought with a large enough effect; inconclusive = small, poorly fitted or top-dose-only effect, or another doubt; inactive = no such curve, though single readings can be large; an effect the other way counts as inactive or inconclusive.

SMILES	SARS PLpro yeast	LmPK inh	TbPYK inhibitor	Cycloheximide cs	Shiga toxin inh	NS1 function inh
O=C(Nc1ccc(Cl)cn1)c1cccnc1	-2.8%	-16.7%	3.7%	14.5*	2.6	-3.0%
CCOP(=O)(OCC)/C(=C/N1CCCCC1)NC(=O)c1ccccc1	0.2%	-4.0%	1.9%	12.5*	29.0	3.0%
COc1ccccc1OCCNC(=O)C(CCSC)NS(=O)(=O)c1ccccc1F (configuration not stated)	-2.8%	nt	2.8%	nt	nt	nt
CCCc1nnc(SCC(=O)NC2CC2)n1C	-1.5%	1.1%	-8.2%	-4.9	-9.9	-2.5%
CC(C)(C)c1ccc(C2=NC(C)(C)N(CC(=O)Nc3ccc(F)c(F)c3)C2=O)cc1	nt	nt	5.0%	nt	nt	nt
Cc1ccc(NC2CCCN(C(=O)c3ccc(C)c(N4CCNC4=O)c3)C2)cc1C (configuration not stated)	0.1%	-2.4%	2.2%	9.9*	20.3	8.6%
CCOC(=O)c1c(NC(=O)CCCOc2ccc(C(C)(C)C)cc2)sc2c1CCCC2	nt	nt	-0.4%	nt	nt	nt
CNc1nnc(CSc2nc3ccccc3s2)s1	-1.4%	-1.8%	-9.6%	21.9*	84.3*	-34.4%
COc1ccc(-c2ccc(C3C4C=CCC(C)C4C(=O)N3Cc3ccccc3)c(F)c2)cc1OC (configuration not stated)	nt	nt	nt	15.2	11.1	nt
CC1Oc2ccccc2C=C1/C=N/Nc1ccc(C(=O)O)cc1 (configuration not stated)	-3.3%	-2.2%	-17.6%	33.2*	69.9*	-75.0%
CCOc1ccc(C(=O)COC(=O)c2cccc(-n3cnnn3)c2)cc1	7.4%	0.4%	0.4%	56.2*	50.7*	-5.1%
CCOC(=O)c1ccccc1NC(=O)NC(C)c1c(-n2cccc2)sc(C)c1C (configuration not stated)	nt	nt	2.5%	nt	nt	nt
Cc1nnsc1C(=O)N/N=C/c1c(F)cccc1Cl	0.2%	-8.1%	-2.2%	7.0	-16.0	nt
CC1CC(C)CN(C(=O)CN2C(=O)NC(c3ccccc3)(c3ccccc3)C2=O)C1 (configuration not stated)	10.7%	nt	2.2%	nt	nt	nt
O=C(NCCc1ccc(F)cc1)c1cccc(NC(=O)c2ccccc2)c1	-3.4%	-3.0%	7.2%	23.2*	43.6	-7.6%
CO/N=C/c1ccc(N2CCCC2)c([N+](=O)[O-])c1	-1.2%	-0.2%	1.1%	31.2*	52.7	nt
Cc1nn(-c2ccc(N3CCCCC3)nn2)c(C)c1CCC(=O)Nc1ccc(F)c(F)c1	-33.1%	-0.4%	-0.7%	59.8*	102.6*	?
Cc1cccc(-c2nc(C#N)c(N3CCCCCC3)o2)c1	-7.3%	-12.9%	1.1%	27.6*	70.2*	-6.1%
O=C1CC(c2ccccc2)Sc2nc3ccccc3n21 (configuration not stated)	-10.8%	-16.3%	-18.8%	40.8*	98.5*	nt
CCC(=O)Nc1ccc(OCc2nc3ccccc3s2)cc1	-1.1%	4.7%[11.5 µM]	-11.6%	43.8*	117.5*	nt
CCOc1cc(/C=C2\SC(=Nc3ccc(F)cc3)N(c3ccc(F)cc3)C2=O)ccc1OCC(=O)O	-0.1%	0.2%	nt	-1.1	-7.0	?
CCCc1ccc(C(=O)NC(=O)c2ccccc2O)cc1	-7.2%	-11.1%	0.9%	23.1*	18.7	-83.5%
O=C(O)c1[nH]c2ccccc2c1C(c1ccccc1)c1c(C(=O)O)[nH]c2ccccc12	10.5%	1.9%	3.5%	-0.4	-0.5	?
O=C(CSc1nc(-c2ccccc2)cn1-c1ccccc1)Nc1ccccc1	nt	nt	-3.6%	nt	nt	nt
CC(C)=NNc1nc(-c2ccc(N3C(=O)CCC3=O)cc2)cs1	-1.7%	3.5%	-4.2%	20.0*	14.1	16.3%
COc1ccccc1NS(=O)(=O)c1cc([N+](=O)[O-])ccc1N/N=C/c1c[nH]c2ccccc12	-1.5%	-20.0%	0.0%	0.5	-13.7	4.1%
S=C(NCCCc1ccccc1)Nc1ccccc1	-0.9%	-6.8%	-1.7%	20.0*	27.4	-49.6%
COc1ccccc1C(=O)NCCOc1ccc(C)c(C)c1	0.5%	2.3%	7.4%	25.2*	38.6*	16.5%
Cc1ccccc1CNC(=O)c1ccc(Cl)c([N+](=O)[O-])c1	7.7%	-0.5%	1.6%	-0.8	9.6	-3.3%
c1ccc2[nH]c(N3CCOCC3)nc2c1	44.3%	-6.4%	0.8%	-1.0	6.5	-1.4%
